Laboratory results from the supplement of paper PMC8728848.
The entries come from a sample that favours the strongest signals as a whole.

Key:
Assay in all cases: glycan array binding signal (z-score within array); higher = stronger binding
Conditions in all cases: glycan notation: IUPAC condensed, linker removed
Fuc(a1-2)Gal(b1-4)GlcNAc = molecular target: Fuc(a1-2)Gal(b1-4)GlcNAc
Method in brief: (§1)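 Glycan array data were curated from 3228 arrays in the Consortium for Functional Glycomics database and kept only where the protein sequence was available. Glycan names were converted to IUPAC-condensed notation, and columns mapping to the same glycan were averaged. The binding signal is a within-array Z-score, averaged across arrays of the same protein sequence at different concentrations or buffers and across linkers. Negative Z-scores can be read as non-binding.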

[1] = molecular target: Fuc(a1-2)Gal(b1-4)GlcNAc(b1-3)Gal(b1-4)GlcNAc(b1-3)Gal(b1-4)GlcNAc
Method in brief: as §1

[2] = molecular target: Fuc(a1-2)Gal(b1-4)GlcNAc6S
Method in brief: as §1

Fuc(a1-2)[Gal(a1-3)]Gal = molecular target: Fuc(a1-2)[Gal(a1-3)]Gal
Method in brief: as §1

[3] = molecular target: Gal(a1-3)Gal(b1-4)[Fuc(a1-3)]GlcNAc
Method in brief: as §1

Gal(b1-2)Gal = molecular target: Gal(b1-2)Gal
Method in brief: as §1

[4] = molecular target: Gal(b1-3)[Fuc(a1-4)]GlcNAc(b1-3)Gal(b1-4)GlcNAc
Method in brief: as §1

[5] = molecular target: Gal(b1-3)[Fuc(a1-4)]GlcNAc(b1-3)Gal(b1-4)[Fuc(a1-3)]GlcNAc
Method in brief: as §1

Gal3S(b1-4)Glc6S = molecular target: Gal3S(b1-4)Glc6S
Method in brief: as §1

Gal3S6S(b1-4)GlcNAc6S = molecular target: Gal3S6S(b1-4)GlcNAc6S
Method in brief: as §1

[6] = molecular target: GlcNAc(b1-4)Gal(b1-4)GlcNAc
Method in brief: as §1

[7] = molecular target: Man(a1-2)Man(a1-3)[Man(a1-2)Man(a1-6)]Man
Method in brief: as §1

[8] = molecular target: Man(a1-2)Man(a1-3)[Man(a1-2)Man(a1-6)]Man(a1-6)[Man(a1-2)Man(a1-2)Man(a1-3)]Man
Method in brief: as §1

[9] = molecular target: Neu5Ac(a2-3)Gal(b1-4)[Fuc(a1-3)]GlcNAc(b1-3)Gal
Method in brief: as §1

[10] = molecular target: Neu5Ac(a2-3)Gal(b1-4)[Fuc(a1-3)]GlcNAc(b1-6)[Gal(b1-3)]GalNAc
Method in brief: as §1

[11] = molecular target: Neu5Ac(a2-6)Gal(b1-4)GlcNAc(b1-2)Man(a1-3)[GlcNAc(b1-2)Man(b1-4)GlcNAc(b1-2)Man(a1-6)]Man(b1-4)GlcNAc(b1-4)GlcNAc
Method in brief: as §1

[12] = molecular target: Neu5Ac(a2-8)Neu5Ac(a2-8)Neu5Ac(a2-3)Gal(b1-4)Glc
Method in brief: as §1

B1: Chaperone 60.2 (Mycobacterium tuberculosum), P9WPE7 (protein)
chain: MAKTIAYDEEARRGLERGLNALADAVKVTLGPKGRNVVLEKKWGAPTITNDGVSIAKEIELEDPYEKIGAELVKEVAKKTDDVAGDGTTTATVLAQALVREGLRNVAAGANPLGLKRGIEKAVEKVTETLLKGAKEVETKEQIAATAAISAGDQSIGDLIAEAMDKVGNEGVITVEESNTFGLQLELTEGMRFDKGYISGYFVTDPERQEAVLEDPYILLVSSKVSTVKDLLPLLEKVIGAGKPLLIIAEDVEGEALSTLVVNKIRGTFKSVAVKAPGFGDRRKAMLQDMAILTGGQVISEEVGLTLENADLSLLGKARKVVVTKDETTIVEGAGDTDAIAGRVAQIRQEIENSDSDYDREKLQERLAKLAGGVAVIKAGAATEVELKERKHRIEDAVRNAKAAVEEGIVAGGGVTLLQAAPTLDELKLEGDEATGANIVKVALEAPLKQIAFNSGLEPGVVAEKVRNLPAGHGLNAQTGVYEDLLAAGVADPVKVTRSALQNAASIAGLFLTTEAVVADKPEKEKASVPGGGDMGGMDF
With B1 the “glycan array binding signal (z-score)” value (Fuc(a1-2)Gal(b1-4)GlcNAc) was 1.32, the “glycan array binding signal (z-score)” value [1] was -0.159 and the “glycan array binding signal (z-score)” value [2] was 4.33. The “glycan array binding signal (z-score)” value (Fuc(a1-2)[Gal(a1-3)]Gal) was -0.04, the “glycan array binding signal (z-score)” value [3] was -0.652 and the “glycan array binding signal (z-score)” value (Gal(b1-2)Gal) was -0.591. For the same binder, the “glycan array binding signal (z-score)” value [4] was 3.11, the “glycan array binding signal (z-score)” value [5] was -0.254 and the “glycan array binding signal (z-score)” value (Gal3S(b1-4)Glc6S) was 4.1. For the same binder, the “glycan array binding signal (z-score)” value (Gal3S6S(b1-4)GlcNAc6S) was 3.22, the “glycan array binding signal (z-score)” value [6] was -0.93 and the “glycan array binding signal (z-score)” value [7] was 1.47. The “glycan array binding signal (z-score)” value [8] was -1.16, the “glycan array binding signal (z-score)” value [9] was -0.716 and the “glycan array binding signal (z-score)” value [10] was -0.295. The “glycan array binding signal (z-score)” value [11] was 3.89 and the “glycan array binding signal (z-score)” value [12] was -0.208.
